Bioassay records: PubChem BioAssay, several laboratories
HSP90 refold inh = inhibitors of HSP90 luciferase refolding in rabbit reticulocyte lysate; 0.91% of 290,000 active; luciferase refolding luminescence, 3 h; inhibition, % at 5.6 µM;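 active = inhibition above the screen-wide mean plus 3 SD, computed separately per campaign, cut at about 16% in these data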;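 also: inhibitors lower the luminescence because luciferase stays unfolded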
KKLEB tox = counter-screen for CF NF-kB inhibitors: cytotoxicity; KKLEB CF airway cells viability, ATPlite luminescence, overnight; stronger effect = lower value; cells stimulated with P. aeruginosa culture filtrate; activity change (cytotoxicity), % at 5 µM; 0.36% of 360,000 active; AID 602141;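 active = corrected activity change at or below -50% at 5 µM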
LGR2 antag = Drosophila LGR2 receptor signaling inhibition. HEK293 LGR2, CRE-luciferase, bursicon-stimulated, 4 h. inhibition, % at 9.99 µM. 0.35% of 380,000 active. AID 720647;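 active = drop in luminescence signal, shown as inhibition above about 50% in the replicate tests, limit read from the data, passing the limit was not always enough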;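 also: agonist challenge used bursicon conditioned medium at about half maximal strength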
Mdm2-MdmX inh = inhibitors of human Mdm2/MdmX interaction. SaOS-2 split-luciferase Mdm2/MdmX complementation, luminescence. inhibition, % at 8 µM. 3% of 330,000 active;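 active = inhibition of at least 50% at 8 µM in the primary screen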
Peg3 prom inh = inhibitors of Peg3 promoter. 1.7% of 360,000 active. HeLa PEG-Prom luciferase reporter, luminescence, overnight. inhibition, % at 20 µM. AID 588405;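 active = inhibition of at least 50% at 20 µM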
CF NFkB block = blocks PAF-induced NF-kB reporter in cystic fibrosis cells | KKLEB NF-kB-GFP reporter, GFP fluorescence overnight | inhibition, % at 5 µM | 0.86% of 360,000 active | AID 588850;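 active = at least 50% inhibition at 5 µM, scaled per plate between neutral and stimulator controls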;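 also: PAF is a Pseudomonas aeruginosa culture filtrate used as stimulus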
Each line names hits and unclear results; the compound was inactive in the other large screens. A selection: hits, their analogues and other compounds. The true share with any hit is near 3.6%.

O=C(O)CSc1ncnc2sc(-c3ccccc3)cc12	none
C[C@@H]1CN([C@H](C)CO)C(=O)c2cccc(NC(=O)Nc3cccc4ccccc34)c2O[C@@H]1CN(C)C	none (no result: HSP90 refold inh, KKLEB tox, Mdm2-MdmX inh, Peg3 prom inh, CF NFkB block)
O=C(Nc1ccc(Cl)cn1)C1CCCN(c2ncnc3c2nc2n3CCCCC2)C1 (configuration not stated)	Peg3 prom inh 56
Cc1cccnc1C(NC(=O)C1CCN(Cc2cn(C)c3ccccc23)CC1)c1ccc(Cl)cc1 (configuration not stated)	Peg3 prom inh 105 (no result: HSP90 refold inh, Mdm2-MdmX inh)
Cc1cc(O)c(-c2cc(O)c(C)cc2O)cc1O	Peg3 prom inh 70
Cc1ccccc1Cn1nnc(-c2ccc(C(=O)O)cc2)n1	none
c1ccc(Cn2ncc3c(N4CCN(c5ccccc5)CC4)ncnc32)cc1	LGR2 antag 66 (no result: HSP90 refold inh, Mdm2-MdmX inh)
COc1ccccc1CCC(=O)OCC(=O)Nc1ccc(C(N)=O)cc1	KKLEB tox -84, CF NFkB block 67
COc1ccc(S(=O)(=O)Nc2cccc(S(=O)(=O)N3CCCCC3)c2)cc1	none (no result: HSP90 refold inh)
O=C(Nc1ccc(Cl)c(Cl)c1)Nc1ccccc1C(=O)O	HSP90 refold inh 18
O=[N+]([O-])c1ccc(O)c(Nc2ncnc3ccc(Br)cc23)c1	CF NFkB block 58
COCCNC(=O)c1c[nH]c2ccc(S(=O)(=O)N3CCc4ccccc43)cc2c1=O	Peg3 prom inh 51 (no result: LGR2 antag)
CC1CCN(C(=O)C2CCN(c3ncnc4c3nc3n4CCCCC3)CC2)CC1	none
COc1ccc(-c2csc(NC(=O)c3ccc(S(=O)(=O)N4CCc5ccccc5C4)cc3)n2)cc1	none
CN(C)C(=O)C[C@@H]1C[C@@H]2c3cc(NC(=O)C4CCC4)ccc3O[C@@H]2[C@@H](CO)O1	none (no result: HSP90 refold inh, KKLEB tox, Mdm2-MdmX inh, Peg3 prom inh, CF NFkB block)
c1ccc(-c2cnc(-c3ccccc3)nn2)cc1	LGR2 antag 74 (no result: HSP90 refold inh)
CCCCC(=O)O[C@]1(C(=O)CO)CC[C@H]2[C@@H]3CCC4=CC(=O)CC[C@]4(C)[C@H]3[C@@H](O)C[C@@]21C	CF NFkB block 57
Cc1cc(C)nc(Nc2nc(C(N)Cc3ccc(C(F)(F)F)cc3)cs2)n1 (configuration not stated)	Peg3 prom inh 102 (no result: HSP90 refold inh, Mdm2-MdmX inh)
Cc1cc(C(=O)Nc2ccc(Cl)cc2)c(C)n1Cc1cccs1	HSP90 refold inh 16
Cc1ccccc1NNC(=O)C(=O)NNc1ccccc1C	none
CCOC(=O)c1c(C)n(-c2ccc(C)cc2)c2c(C(C(C)=O)C(=O)O)c(Br)c(O)c(O)c12 (configuration not stated)	none
CN(C)S(=O)(=O)c1cccc(NC(=O)COc2ccccc2C(=O)Nc2ccccc2)c1	LGR2 antag 45 (no result: HSP90 refold inh, Mdm2-MdmX inh)
COC(=O)C(=C/C(C)=C/c1cccnc1)C(=O)OC	Peg3 prom inh 60
O=C(Nc1nc(-c2ccccn2)cs1)c1ccc2c(c1)OCCO2	none
CCCCCCCCCCCC1N=C(N)NC(CCCO)=C1C(=O)OC (configuration not stated)	Peg3 prom inh 96 (no result: HSP90 refold inh, LGR2 antag, Mdm2-MdmX inh)
OC1(c2cccc(C(F)(F)F)c2)CCN(c2ncnc3c2[nH]c2ccc(F)cc23)CC1	Peg3 prom inh 105 (no result: LGR2 antag, Mdm2-MdmX inh)
C[C@H]1CN([C@@H](C)CO)S(=O)(=O)c2ccc(-c3ccccc3)cc2O[C@@H]1CN(C)C(=O)Cc1ccccc1	none (no result: HSP90 refold inh, KKLEB tox, Mdm2-MdmX inh, Peg3 prom inh, CF NFkB block)
C[C@@H]1CN([C@@H](C)CO)C(=O)c2cc(NS(=O)(=O)c3ccc(F)cc3)ccc2O[C@@H]1CN(C)C	none (no result: HSP90 refold inh, KKLEB tox, Mdm2-MdmX inh, Peg3 prom inh, CF NFkB block)
C[C@H]1CN([C@@H](C)CO)C(=O)CCCn2nncc2CO[C@@H]1CN(C)S(=O)(=O)c1ccc(Oc2ccccc2)cc1	none (no result: HSP90 refold inh, KKLEB tox, Mdm2-MdmX inh, Peg3 prom inh, CF NFkB block)
Cc1ccc[n+](C2=C([O-])c3ccccc3C(=O)C2=O)c1	none (no result: HSP90 refold inh, KKLEB tox, Mdm2-MdmX inh, Peg3 prom inh, CF NFkB block)
O=C(Nc1cccc(Cl)c1)Nc1ccccc1C(=O)O	none
C[C@H](O)C#Cc1cnc2c(c1)C(=O)N([C@H](C)CO)C[C@H](C)[C@H](CN(C)Cc1ccccn1)O2	none (no result: HSP90 refold inh, KKLEB tox, Mdm2-MdmX inh, Peg3 prom inh, CF NFkB block)
COc1cc(OC)nc(Nc2nc(C(N)Cc3ccc(C(F)(F)F)cc3)cs2)n1 (configuration not stated)	LGR2 antag 31, Peg3 prom inh 115 (no result: HSP90 refold inh, Mdm2-MdmX inh)
COc1ccc(CN(C)C[C@@H]2OCCCC[C@@H](C)Oc3ccc(NS(=O)(=O)c4ccccc4)cc3C(=O)N([C@H](C)CO)C[C@H]2C)cc1	none (no result: HSP90 refold inh, KKLEB tox, Mdm2-MdmX inh, Peg3 prom inh, CF NFkB block)
